Assay results reported in PubChem BioAssay.
Active and inactive are the calls of the source.

Legend:
[1] = E. coli DRC41 culture turbidity changes, primary screen, E. coli filamentation inducer project, strain DRC41, OD650, 48 h (AID 1152);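 note: E. coli MC1000 strain DRC41 lacking acrAB efflux pump and sulA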; conditions: E. coli DRC41 (acrAB sulA), higher = more signal, called active from +8 up or from −8 down
[2] = small-molecule binders of probe aLefty1, primary screen, biochemical, small-molecule microarray, 635/667 nm fluorescence (AID 1153); conditions: higher = more signal;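 note: score merges spot fluorescence with signal-to-noise ratio from the scanned slide images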
[3] = PSAC antagonists in infected red cells, primary screen, cell-based, P. falciparum Indochina, OD700, 1 h (AID 1154); conditions: P. falciparum Indochina infected RBC osmotic lysis, higher = more signal, called active from +8 up or from −8 down
[4] = PSAC antagonists in infected red cells, primary screen, cell-based, P. falciparum Indochina, OD700, 2 h (AID 1155);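 note: lysis reports solute entry through the parasite surface anion channel PSAC; channel blockers reduce lysis of infected cells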; conditions: P. falciparum Indochina infected erythrocytes, osmotic lysis OD700; higher = more signal, called active from +8 up or from −8 down
[5] = osmotic lysis modulators in infected erythrocytes, primary screen, PSAC antagonist project, cell-based, P. falciparum Indochina, OD700, 3 h (AID 1156); conditions: higher = more signal, called active from +8 up or from −8 down
[6] = PSAC antagonists in infected red cells, primary screen, cell-based, P. falciparum Indochina, OD700, 18 h (AID 1157); conditions: P. falciparum Indochina infected erythrocytes, osmotic lysis OD700, 18 h; higher = more signal, called active from +8 up or from −8 down
[7] = modulators of S6 phosphorylation in cells, primary screen, cell-based, A549, cytoblot, luminescence, serum-stimulated (AID 1158); conditions: A549 phospho-S6 cytoblot, 5 h, higher = more signal;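 note: serum-stimulated A549 lung adenocarcinoma cells; signal is phosphorylated S6 detected by cytoblot immunostaining with HRP secondary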
[8] = molecular target: NADPH oxidase 2 (Homo sapiens) (UniProt P04839); test: NOX2-dependent H2O2 signal modulators, primary screen, NOX inhibitor project, cell-based, HEK293-NOX2, PMA-stimulated, Amplex Red fluorescence (AID 1159); conditions: 45 min, higher = more signal, called active from +8 up or from −8 down; note: test concentration not given here
Sequence of NADPH oxidase 2 (Homo sapiens) (P04839 whole entry, looked up): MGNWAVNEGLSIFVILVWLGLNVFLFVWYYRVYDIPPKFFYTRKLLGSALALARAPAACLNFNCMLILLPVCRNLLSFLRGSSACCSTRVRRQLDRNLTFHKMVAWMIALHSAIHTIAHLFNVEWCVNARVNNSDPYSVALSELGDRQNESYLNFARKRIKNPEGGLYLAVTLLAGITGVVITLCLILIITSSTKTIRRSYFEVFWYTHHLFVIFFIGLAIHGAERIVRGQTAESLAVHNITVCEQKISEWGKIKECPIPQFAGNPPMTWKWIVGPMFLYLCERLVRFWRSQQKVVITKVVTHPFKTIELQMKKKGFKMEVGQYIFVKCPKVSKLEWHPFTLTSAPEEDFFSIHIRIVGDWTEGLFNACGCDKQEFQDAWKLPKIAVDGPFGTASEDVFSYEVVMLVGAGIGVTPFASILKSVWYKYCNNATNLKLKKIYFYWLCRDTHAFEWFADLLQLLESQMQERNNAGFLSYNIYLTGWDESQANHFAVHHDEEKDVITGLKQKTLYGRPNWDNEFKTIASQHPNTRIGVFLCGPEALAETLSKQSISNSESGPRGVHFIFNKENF

[9] = molecular target: NADPH oxidase 4 (Homo sapiens) (UniProt Q9NPH5); test: NOX4-dependent H2O2 signal modulators, primary screen, NOX inhibitor project, cell-based, HEK293-NOX4, tetracycline-induced, Amplex Red fluorescence (AID 1160); conditions: 45 min, higher = more signal, called active from +8 up or from −8 down
Sequence of NADPH oxidase 4 (Homo sapiens) (Q9NPH5 whole entry, looked up): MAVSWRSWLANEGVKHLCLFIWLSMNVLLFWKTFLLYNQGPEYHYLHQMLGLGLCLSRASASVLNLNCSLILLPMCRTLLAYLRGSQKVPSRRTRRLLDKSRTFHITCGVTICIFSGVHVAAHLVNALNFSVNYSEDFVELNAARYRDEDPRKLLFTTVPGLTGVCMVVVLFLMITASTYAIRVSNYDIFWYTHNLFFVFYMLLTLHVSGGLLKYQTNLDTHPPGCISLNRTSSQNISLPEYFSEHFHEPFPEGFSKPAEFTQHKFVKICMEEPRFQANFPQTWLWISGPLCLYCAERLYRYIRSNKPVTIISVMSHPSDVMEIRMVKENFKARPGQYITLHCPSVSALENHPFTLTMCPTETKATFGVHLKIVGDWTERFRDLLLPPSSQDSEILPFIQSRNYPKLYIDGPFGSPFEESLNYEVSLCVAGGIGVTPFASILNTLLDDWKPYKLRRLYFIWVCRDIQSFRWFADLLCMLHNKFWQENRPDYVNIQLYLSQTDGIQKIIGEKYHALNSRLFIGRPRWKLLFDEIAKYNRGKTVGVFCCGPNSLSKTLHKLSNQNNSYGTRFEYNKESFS

[10] = molecular target: NADPH oxidase 5 (Homo sapiens) (UniProt Q96PH1); test: NOX5-dependent H2O2 signal modulators, primary screen, NOX inhibitor project, cell-based, HEK293-NOX5, Amplex Red fluorescence (AID 1161); conditions: HEK293-NOX5, ionomycin, 45 min, higher = more signal
Sequence of NADPH oxidase 5 (Homo sapiens) (Q96PH1 whole entry, looked up): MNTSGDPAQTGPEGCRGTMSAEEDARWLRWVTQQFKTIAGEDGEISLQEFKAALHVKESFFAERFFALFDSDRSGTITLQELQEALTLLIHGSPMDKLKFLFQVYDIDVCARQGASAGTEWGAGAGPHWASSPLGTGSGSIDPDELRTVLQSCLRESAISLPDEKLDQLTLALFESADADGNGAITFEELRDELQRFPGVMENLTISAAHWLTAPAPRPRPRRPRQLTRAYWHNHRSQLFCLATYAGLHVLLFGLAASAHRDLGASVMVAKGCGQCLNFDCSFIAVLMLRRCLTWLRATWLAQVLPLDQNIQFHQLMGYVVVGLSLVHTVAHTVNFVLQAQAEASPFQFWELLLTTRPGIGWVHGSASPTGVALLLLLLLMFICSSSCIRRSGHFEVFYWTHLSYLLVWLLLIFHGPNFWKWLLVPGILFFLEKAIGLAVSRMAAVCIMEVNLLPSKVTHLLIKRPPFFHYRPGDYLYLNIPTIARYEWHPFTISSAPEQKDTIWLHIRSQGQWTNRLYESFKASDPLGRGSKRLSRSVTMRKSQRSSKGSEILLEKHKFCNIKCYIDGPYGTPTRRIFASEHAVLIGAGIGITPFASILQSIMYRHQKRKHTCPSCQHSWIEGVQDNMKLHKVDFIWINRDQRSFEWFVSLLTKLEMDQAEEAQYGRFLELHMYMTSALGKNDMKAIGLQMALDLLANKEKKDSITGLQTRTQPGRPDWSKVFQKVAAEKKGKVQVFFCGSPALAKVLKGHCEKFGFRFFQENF

[11] = A549 cell viability effects, profiling panel, calcein-AM fluorescence, 48 h, basal (AID 1162); conditions: higher = more signal; note: test concentration not given here
[12] = adipocyte viability effects, profiling panel, cell-based, 3T3-L1 adipocytes, calcein-AM fluorescence, 48 h, basal (AID 1163); conditions: 3T3-L1 adipocytes viability, higher = more signal; note: test concentration not given here
[13] = HepG2 cell viability effects, profiling panel, calcein-AM fluorescence, 48 h, basal (AID 1164); conditions: higher = more signal; note: test concentration not given here
[14] = MM1S cell viability effects, profiling panel, calcein-AM fluorescence, 48 h, basal (AID 1165); conditions: higher = more signal;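 note: viability of MM1S multiple myeloma cells under basal unstimulated conditions; test concentration not given here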
[15] = basal RPMI8226 viability, no added stimulus, profiling panel, cell-based, calcein-AM fluorescence, 48 h, PK04 Diversity Set (AID 1166); conditions: RPMI8226 myeloma viability, higher = more signal;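 note: cells grown under basal conditions without added stimulus; test concentration not given here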
[16] = basal HepG2 mitochondrial membrane potential changes, profiling panel, cell-based, JC-1 fluorescence, 24 h, 100 nL compound (AID 1167); conditions: higher = more signal; note: test concentration not given here
[17] = basal 3T3-L1 adipocyte mitochondrial potential changes, profiling panel, cell-based, JC-1 fluorescence, 3T3-L1 adipocytes, 24 h, 100 nL compound (AID 1168); conditions: JC-1 mitochondrial fluorescence, higher = more signal, called active from +8 up or from −8 down; note: test concentration not given here
[18] = basal RPMI8226 mitochondrial membrane potential changes, profiling panel, cell-based, JC-1 fluorescence, 24 h, 100 nL compound (AID 1169); conditions: RPMI8226 myeloma, JC-1 mitochondrial potential fluorescence, higher = more signal; note: test concentration not given here
[19] = basal MM1S mitochondrial membrane potential changes, profiling panel, cell-based, JC-1 fluorescence, 24 h, 100 nL compound (AID 1170); conditions: higher = more signal; note: test concentration not given here
[20] = A549 lung cancer cell viability effects, profiling panel, resazurin fluorescence, 24 h, PK04 Diversity Set (AID 1171); conditions: higher = more signal, called active from +8 up or from −8 down; note: test concentration not given here

Compound	z-score [1]	composite z-score [2]	z-score [3]	z-score [4]	z-score [5]	z-score [6]	z-score [7]	z-score [8]	z-score [9]	z-score [10]	z-score [11]	z-score [12]	z-score [13]	z-score [14]	z-score [15]	z-score [16]	z-score [17]	z-score [18]	z-score [19]	z-score [20]
[N-]=[N+]=Nc1ccccc1C[C@@]1(C(=O)NCCN2CCOCC2)N=C(c2ccc(OCCCO)cc2)O[C@@H]1c1ccccc1	1.06 (inactive)	0.234	28.8 (active)	24.3 (active)	2.41 (inactive)	5.39 (inactive)	0.368	-0.57 (inactive)	1.25 (inactive)	0.589	0.189	-0.455	0.357	-0.511	-0.905	2.55	0.248 (inactive)	-0.293	-1.35	-0.524 (inactive)
C=CCOC(=O)[C@H]1[C@@H]2C(=O)O[C@@H](c3ccccc3)[C@@H](c3ccccc3)N2[C@@H](c2ccc(OCCOC(=O)[C@@H]3C[C@@H]4C(=O)N5CCC[C@H]5C(=O)N4[C@@H]3c3cccc(OCCO)c3)cc2)[C@]12C(=O)Nc1ccccc12	-0.152 (inactive)	0.603	3.47 (inactive)	1.16 (inactive)	3.5 (inactive)	0.671 (inactive)	0.605	2.26 (inactive)	0.917 (inactive)	0.15	-0.0865	1.05	-0.786	-0.423	0.107	-1.41	-0.0892 (inactive)	-0.737	-0.421	-1.65 (inactive)
COC(=O)c1c(CC[C@@H](CO)NC(=O)N[C@H](Cn2cc(Cc3ccccc3)nn2)C(C)C)oc(C(C)=O)c1C(=O)OC	0.618 (inactive)	-0.101	1.62 (inactive)	-0.452 (inactive)	0.695 (inactive)	-0.177 (inactive)	1.53	-3.91 (inactive)	-1.31 (inactive)	0.197	-0.138	1.62	0.141	0.486	-0.298	-0.0757	1.58 (inactive)	0.4	0.492	-0.896 (inactive)
CCOC(=O)C[C@H]1[C@H](OC(=O)c2cc3ccccc3oc2=O)[C@@H](NC(=O)C2CCCCC2)c2cc(OCCCO)ccc2N1C(=O)c1ccccc1	1.67 (inactive)	-0.147	0.388 (inactive)	-0.269 (inactive)	0.342 (inactive)	-1.4 (inactive)	1.18	-0.341 (inactive)	0.609 (inactive)	0.305	-0.11	3.15	0.914	0.172	-0.594	1.36	-0.186 (inactive)	-0.848	0.739	-0.713 (inactive)
COCCOC(=O)N1C(=O)[C@@]2(c3cc(C#Cc4ccc(OC)cc4)ccc31)[C@H](c1ccc(O)cc1)N1[C@H](c3ccccc3)[C@H](c3ccccc3)OC(=O)[C@H]1[C@@H]2C(=O)NC[C@H](O)c1ccccc1	0.72 (inactive)	0.176	3.44 (inactive)	0.973 (inactive)	0.38 (inactive)	0.532 (inactive)	0.264	1.07 (inactive)	-1.05 (inactive)	1.1	-0.828	1.44	-0.55	-1	-2.16	-1.99	2.46 (inactive)	-0.653	-0.524	0.123 (inactive)
CN1C(=O)C2C=CC(C(O)c3cc(C(F)(F)F)cc(C(F)(F)F)c3)N(N3CCCCC3)C2C1=O (stereo not given)	-0.78 (inactive)	0.349	1.2 (inactive)	0.968 (inactive)	0.859 (inactive)	0.999 (inactive)	-1.08	0.00363 (inactive)	-0.651 (inactive)	1.01	0.704	0.421	0.499	-1.02	-0.533	-0.672	-0.205 (inactive)	0.462	-0.444	0.113 (inactive)
COC(=O)[C@@]1(Cc2ccc(OC)cc2)[C@H]2c3cc(C(=O)N4CCCC4)n(Cc4ccsc4Br)c3C[C@H]2CN1C(=O)c1ccccc1	-0.68 (inactive)	0.0429	0.538 (inactive)	-0.155 (inactive)	0.0114 (inactive)	0.469 (inactive)	0.0613	0.289 (inactive)	-0.137 (inactive)	-1.24	-1.92	-0.793	-0.119	-3.3	-4.43	0.321	-1.05 (inactive)	-0.822	-2.91	-2.75 (inactive)
COc1ccc(C(=O)O[C@H]2CC[C@]3(C)C4=C(CCC3C2(C)C)[C@]2(C)CC[C@H]([C@H](C)CCCC(C)C)[C@@]2(C)CC4)cc1 (stereo not given in full)	3.06 (inactive)	-0.192	-0.44 (inactive)	-0.787 (inactive)	-0.246 (inactive)	-1.6 (inactive)	1.86	-0.13 (inactive)	0.257 (inactive)	0.467	0.373	0.586	0.729	0.41	0.784	2.19	0.375 (inactive)	-0.0976	-1.47	0.936 (inactive)
COC(=O)[C@@]1(Cc2ccc(F)cc2)[C@H]2c3cc(C(=O)N(C)C)n(CC4CC4)c3C[C@H]2CN1C(=O)c1ccccc1	-0.98 (inactive)	2.06	3.33 (inactive)	1.15 (inactive)	1.07 (inactive)	1.4 (inactive)	-0.884	-0.0955 (inactive)	0.281 (inactive)	0.873	-0.654	0.128	-0.0517	-2.21	-3.32	1.41	-0.708 (inactive)	-0.858	-1.21	-1.38 (inactive)
